Screens deposited in PubChem BioAssay by National Center for Advancing Translational Sciences (NCATS).
mIDH1 inhibitor: inhibitors of human mutant IDH1 R132H. 0.093% of 390,000 active. IDH1-R132H enzyme, NADPH consumption, diaphorase/resazurin fluorescence. Potency, µM (doses to about 76.6 µM), for inactives: at the highest dose activity change, negative = inhibition, actives largely listed as inhibitors. O75874; note: potency is the fitted concentration of half-maximal effect; % is set by controls: 0 for no effect and ±100 for the full control effect; nearly all actives have a fitted effect of over 65% in size
Target sequence (O75874 whole entry R132H, stated change not applied): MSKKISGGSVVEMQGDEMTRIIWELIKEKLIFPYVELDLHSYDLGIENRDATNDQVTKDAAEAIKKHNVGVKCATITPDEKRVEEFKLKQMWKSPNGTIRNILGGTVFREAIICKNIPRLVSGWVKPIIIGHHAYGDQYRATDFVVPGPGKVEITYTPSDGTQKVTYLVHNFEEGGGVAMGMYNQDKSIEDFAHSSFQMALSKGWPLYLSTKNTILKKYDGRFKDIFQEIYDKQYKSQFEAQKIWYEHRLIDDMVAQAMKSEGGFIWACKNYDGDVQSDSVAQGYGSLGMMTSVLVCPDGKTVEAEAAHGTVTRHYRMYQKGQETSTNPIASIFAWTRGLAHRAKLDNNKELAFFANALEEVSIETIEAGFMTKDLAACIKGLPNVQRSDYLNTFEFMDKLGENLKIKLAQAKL
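IDH1-R132H (0.5 ug/mL dispensed) in pH 7.5 Tris buffer was preincubated 30 min with compound, then given a substrate mix of 0.016 mM NADPH and 2 mM alpha-KG for 80 min at room temperature; remaining NADPH was read by diaphorase/resazurin fluorescence.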
gsp antag: antagonists of gsp mutant (McCune-Albright syndrome); gsp-mutant cells, cAMP HTRF, 30 min; Potency, µM (top dose mostly 76.9 µM), without a hit: top-dose activity change, negative = inhibition, most hits filed as inhibitors; 0.4% of 340,000 active; AID 624288; calls by dose curve; cell line not stated here;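 note: intracellular cAMP measured with PDE inhibitor Ro 20-1724 present during compound exposure; potency is the fitted concentration of half-maximal effect; % is set by controls: 0 for no effect and ±100 for the full control effect; nearly all actives have a fitted effect of over 65% in size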
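HTRF cAMP read-out (cAMP-d2 plus anti-cAMP antibody-K in lysis buffer, 30 min RT). Before lysis, cells are exposed to compounds with […] for 30 min at 37C in DPBS containing Ca/Mg, BSA and Tween 20.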
gsp ag: activates gsp, the McCune-Albright syndrome mutation | AID 624287 | gsp mutant cells, cAMP HTRF, 30 min | 0.13% of 340,000 active | Potency, µM (highest dose often 76.9 µM), for the others: top-dose activation (cAMP increase), usual class: activators; active = well fitted activation curve with a large enough effect; inconclusive = small, poorly fitted or top-dose-only effect, or another doubt; inactive = no such curve, though single readings can be large or run the other way; cell line not stated here;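 note: phosphodiesterase inhibitor Ro 20-1724 added with compounds to block cAMP breakdown; potency is the fitted concentration of half-maximal effect; nearly all actives have a fitted effect of over 60% in size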
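Cells in DMEM/10% FBS with G418 were pretreated with compounds in DMSO plus […] (300 uM stock) for 30 min at 37C. cAMP was measured by HTRF (cAMP-d2 plus anti-cAMP antibody-K) after 30 min at room temperature.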
BRCA1 expr act: activators of BRCA1 expression. MCF7-BRCA1-FFLuc reporter, luminescence, 48 h; response scale: scaled: vehicle 0%, 10 µM genistein 100%. 1.1% of 380,000 active. Potency, µM (series often up to 46.1 µM), for the others: at the top dose activation, hits mostly activators; note: potency is the fitted concentration of half-maximal effect; nearly all actives have a fitted effect of over 80% in size
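Using MCF7 cells harboring a BRCA1 firefly luciferase reporter, plated 2 h before compound pinning, the screen measured luminescence after 48 h incubation. Responses were normalized to DMSO and 10 microM genistein, then fitted for concentration-effect.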
IL-2 act: activates IL-2 in a cell-based reporter assay | IL-2 activation reporter assay, cell-based qHTS; stimulated with anti-CD3/CD4/CD28 beads; in transgenic mouse T cells | activation, % (series mostly up to about 46 µM) | 0.065% of 360,000 active; in the data active = activation above about 50%; inconclusive = mostly about 30% to 49%; note: 0% is about no effect
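Unstimulated transgenic mouse T cells preincubated 60 min with compound, then stimulated with anti-CD3/anti-CD4-coated beads plus anti-CD28 for 18 h at 37 degrees C. IL-2 response read as EGFP and DsRed fluorescence by plate cytometry.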
IDH1 autofl: interferes with resorufin fluorescence in IDH1 counter-screen; shares compounds with mIDH1 inhibitor; Resorufin detection reagent fluorescence interference, cell-free; inhibition of signal, % at 51.2 µM; 750 tested, under 10 active; AID 623980;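 note: 0% = wells with normal resorufin and full inhibition = wells lacking resorufin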
IDH1 WT: inhibits human wild-type IDH1, mutant selectivity check; Potency, µM (titrated, usually from 115 µM), for inactives: at the highest dose activity change, negative = inhibition, hits mostly inhibitors; AID 623995; 9% of 750 active; shares compounds with mIDH1 inhibitor; WT IDH1 enzyme, NADPH diaphorase/resazurin fluorescence;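 note: potency is the fitted concentration of half-maximal effect; 0% = full WT IDH1 enzyme control and full inhibition = no enzyme wells; nearly all actives have a fitted effect of over 55% in size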
Target sequence (O75874 whole entry, looked up): as the sequence (O75874 whole entry R132H, stated change not applied) above, with H132R counted along it
mIDH1 confirm: mutant IDH1 (human) inhibition, confirmed | shares compounds with mIDH1 inhibitor | IDH1 R132H enzyme, NADPH diaphorase/resazurin fluorescence | Potency, µM (titrated, usually from 76.6 µM), for inactives: at the top dose activity change, negative = inhibition, most hits filed as inhibitors | 83% of 750 active; note: potency is the fitted concentration of half-maximal effect; nearly all actives have a fitted effect of over 50% in size
Active calls of the source: *; ? = inconclusive; · = no result given; [ ] = another dose, or the depositor's remark. Only some compounds are listed: those with a hit (about 1.5% of all), similar ones and a draw of the others. Unless noted, calls come from the whole dose curve; as a rule, active = well fitted curve in the direction sought with a large enough effect; inconclusive = small, poorly fitted or top-dose-only effect, or another doubt; inactive = no such curve, though single readings can be large; an effect the other way counts as inactive or inconclusive.

SMILES	mIDH1 inhibitor	gsp antag	gsp ag	BRCA1 expr act	IL-2 act	IDH1 autofl	IDH1 WT	mIDH1 confirm
Cc1cc(C(C)(C)C)cc(S(=O)(=O)Nc2ccc(O)c(C(=O)O)c2)c1C	?	?	8%	7%	-2	0	1%	28µM*
Cc1ccc2c(c1)Oc1ccc(NC(=O)CCl)cc1C(=O)N2	13µM*	14%	33%	-76%	-5	-2	71µM*	6.3µM*
COc1ccc(-c2nnc(NC(=O)c3ccc(S(=O)(=O)N4COCC4(C)C)cc3)o2)cc1	0%	-35%	10%	-57%	0	·	·	·
CC(=O)Nc1ccc(NC(=O)c2ccc(NS(=O)(=O)c3cc(C(C)(C)C)cc(C)c3C)cc2)cc1	-11%	-20%	6%[15.4 µM]	-18%	2	·	·	·
Cc1noc(C)c1CSc1nc2ccccc2s1	4%	6%[15.4 µM]	-18%	-8%	0	·	·	·
CC(C)CCN(C(=O)c1cn2ccccc2n1)c1c(N)n(Cc2ccccc2)c(=O)[nH]c1=O	-6%	1%	-43%	-1%	0	·	·	·
NC(=O)CN1C(=O)/C(=c2\sc3nc(=O)c(Cc4ccccc4)nn3c2=O)c2ccccc21	?	0%	-37%[15.4 µM]	-19%	0	2	40%	-6%
COc1ccc(-c2csc(NC3CCCCC3)n2)c(OC)c1	10%	0%	0%[15.4 µM]	?	-1	·	·	·
COc1cc([C@@H]2[C@H]3CNCC=C3C(C#N)=C(N)C2(C#N)C#N)ccc1OC(C)C	?	-10%[15.4 µM]	6%	-37%	0	·	·	·
Cc1ccc(N2C(=O)c3n[nH]c(C)c3C2c2ccc(Cl)cc2)cc1 (configuration not stated)	?	·	·	80%	·	-3	-3%	45µM*
CC(=O)N1N=C(c2ccc(Cl)cc2)OC1c1ccc(C(C)C)cc1 (configuration not stated)	6%	4%	8%	90%	0	·	·	·
CCCCNc1c(-c2cccc(-c3ccc(OC)cc3)c2)nc2ccc(C)cn12	?	?	·	-81%	-1	-7	?	6.3µM*
CC(C)N1CC=C2C(C#N)=C(N)C(C#N)(C#N)C(c3ccccc3)C2C1 (configuration not stated)	?	?	-5%	-21%	2	·	·	·
O=P(NC1CCCCC1)(c1ccccc1)c1ccccc1	1%	-7%	4%	-2%	0	·	·	·
Nc1[nH]c(=S)[nH]c(=O)c1N=O	·	·	·	4%	·	·	·	·
O=C1c2[nH]nc(-c3ccccc3O)c2C(c2cccc(Cl)c2)N1CC1CCCO1 (configuration not stated)	?	-13%	-37%	-54%	0	10	0%	40µM*
COc1ccc(CCn2c(=N)c(S(=O)(=O)c3ccccc3)cc3c(=O)n4ccccc4nc32)cc1	3%	-14%	-20%	15%	11	·	·	·
Cc1cc(/C=N/n2c(COc3ccccc3)nc3ccccc3c2=O)c(O)c([N+](=O)[O-])c1	?	?	1%	-70%	-3	6	4%	32µM*
C=CCNC(=O)c1ccc(-c2nc(-c3ccc(Cl)cc3Cl)cs2)cc1	4%	3%	-20%	11µM*	-1	·	·	·
O=C(c1ccc(Cl)cc1)c1c[nH]c(C(=O)C(Cl)(Cl)Cl)c1	?	6%	?	16%	1	-11	1%	25µM*
Cc1ccc(OCC(=O)Nc2ccc(O)c(-c3nc4cc(C)c(C)cc4o3)c2)cc1	·	·	·	-2%	·	·	·	·
COC(=O)c1c(NC(=O)c2ccccc2)sc(Cc2ccccc2)c1C	2%	6%	1%	-17%	0	·	·	·
Brc1ccc[n+](CCC2CCCCC2)c1	·	·	·	-16%	·	·	·	·
COc1ccc(C2c3c(-c4cc(Cl)c(C)cc4O)n[nH]c3C(=O)N2Cc2cccnc2)cc1OC (configuration not stated)	?	8%	-18%	-38%	0	8	5%	28µM*
Nc1c(S(=O)(=O)O)cc(NC(=O)c2ccccc2)c2c1C(=O)c1ccccc1C2=O	?	?	6%	-19%	0	-14	28µM*	14µM*
SMILES	mIDH1 inhibitor	gsp antag	gsp ag	BRCA1 expr act	IL-2 act	IDH1 autofl	IDH1 WT	mIDH1 confirm
N/C(=N\OC(=O)Cc1ccccc1)c1cccnc1	6%	11%	15%	96%	-2	·	·	·
COCCN1C(=O)c2[nH]nc(-c3cc(C)ccc3O)c2C1c1ccc(C(C)C)cc1 (configuration not stated)	?	·	·	·	·	-3	-2%	32µM*
CC(C)CSc1nnc(N)s1	-13%	18%	20%	12%	0	·	·	·
Cc1ccc(S(=O)(=O)Oc2ccc3c(c2)O/C(=C\c2cccnc2)C3=O)cc1	?	0%	1%	-2%	0	-10	-3%	25µM*
COc1ccccc1CCn1cnc(-c2ccc(Br)cc2)c1C(C)C	·	·	·	-48%	-1	·	·	·
Cc1onc(-c2c(F)cccc2Cl)c1C(=O)OCC(=O)Nc1cccc(S(=O)(=O)N(C)C)c1	-10%	-30%	2%	-40%	-7	·	·	·
COc1cc(C2(c3ccc(O)c(OC)c3)C(=O)Nc3c(Br)cc(Br)cc32)ccc1O	52µM*	-2%	-5%	0%	2	0	?	40µM*
